Measured values taken from PubChem BioAssay AID1851 (National Center for Advancing Translational Sciences (NCATS), 2009).
Hit rate of the full screen: of about 16,000 compounds, about 2,600 (16%) were called active. About 20% were inconclusive and are not listed. Calls follow the shape of the dose curve; as a rule, active = well fitted curve in the direction sought with a large enough effect; inconclusive = small, poorly fitted or top-dose-only effect, or effect the other way; inactive = no such curve, though single readings can be large or run the other way. A selection follows.

Target: Cytochrome P450 2D6 (Homo sapiens) (UniProt P10635)
Test: Cytochrome panel assay with activity outcomes
Conditions: recombinant CYP, pro-luciferin dealkylation, luminescence, p450-cyp2d6; series mostly up to 57.1 µM; activity, negative = inhibition: at the top concentration
% is scaled to controls: 0 for no effect and ±100 for the full control effect.

Sequence of Cytochrome P450 2D6 (Homo sapiens) (P10635 whole entry, looked up): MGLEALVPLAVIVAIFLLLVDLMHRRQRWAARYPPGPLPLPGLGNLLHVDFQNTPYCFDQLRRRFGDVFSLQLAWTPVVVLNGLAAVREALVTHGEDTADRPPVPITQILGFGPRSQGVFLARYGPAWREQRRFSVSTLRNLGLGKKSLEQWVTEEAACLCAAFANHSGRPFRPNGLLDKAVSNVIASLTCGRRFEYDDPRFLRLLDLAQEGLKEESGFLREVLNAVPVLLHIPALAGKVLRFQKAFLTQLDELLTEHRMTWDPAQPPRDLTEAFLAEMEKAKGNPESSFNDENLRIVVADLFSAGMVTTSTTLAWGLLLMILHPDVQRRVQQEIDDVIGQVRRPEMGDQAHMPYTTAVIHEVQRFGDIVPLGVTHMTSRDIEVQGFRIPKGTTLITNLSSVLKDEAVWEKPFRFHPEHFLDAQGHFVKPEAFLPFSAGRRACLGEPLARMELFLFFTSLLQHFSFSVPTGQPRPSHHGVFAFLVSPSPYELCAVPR

activity, negative = inhibition, inactive:
N[C@@H](CSC(=O)c1ccccc1)C(=O)O 9.96% [at 11.4 µM]
CC(C)(C)NC(=O)Cn1cnc([N+](=O)[O-])n1 -7.65%
CO[C@H]1C[C@@H]2C[C@H](O)C[C@@H](CC(=O)O[C@@H](/C=C\CC(C)C)C[C@@H]3CC[C@H](C)[C@@H](C1)O3)O2 -2.62% [at 11.4 µM]
O=C1C2C3C=CC(C2C(=O)N1CN1CCOCC1)C1C2C(=O)N(CN4CCOCC4)C(=O)C2C31 (stereo unspecified) 17.4% [at 11.4 µM]
CCOC(=O)C1=C(c2ccccc2)N=c2s/c(=C\c3cc(OC)c(OC)c(OC)c3)c(=O)n2C1c1cccs1 (stereo unspecified) 24.8%
CCCn1c(=O)c2[nH]c(-c3ccc(OCC(=O)NCCN)cc3)nc2n(CCC)c1=O -3.55%
CC(=O)N[C@@H]1CONC1=O 18.4% [at 11.4 µM]
O=C(NCC1CCCO1)c1ccc(CS(=O)(=O)Cc2ccc(F)cc2)o1 (stereo unspecified) -4.74%
ClC(Cl)(Cl)C(N1CCN(c2ccccc2)CC1)N1CCN(c2ccccc2)CC1 4.26% [at 11.4 µM]
FC(F)(F)c1ccccc1-n1ccnc1 -10.7%
Cc1ccccc1CN1C2=NCCN2C(=O)C2=C1CCN(Cc1ccccc1)C2 -16.1% [at 11.4 µM]
O=C(O)C1C2C=CC3(CN(Cc4ccccn4)C(=O)C13)O2 (stereo unspecified) -2.08%
CSCC[C@H](NC(=O)c1nn(C)c(=O)c2ccccc12)c1nc2ccccc2[nH]1 -14.5%
COc1ccc(NC(=O)N2CC3(CCN(C(=O)c4csnn4)CC3)C2)cc1 2.53%
CCc1ccc(-c2cc(C(F)(F)F)n3nc(C(=O)Nc4cnn(Cc5ccccc5C)c4)cc3n2)s1 9.44%
C/C(Cn1nc([N+](=O)[O-])cc1C)=N\NC(=O)c1ccc(O)cc1O 12.2%
COC(=O)[C@@]1(Cc2ccccc2)[C@@H]2C(=CC(=O)[C@H]2CC(=O)C(=O)N(C)C)CN1C(=O)c1ccccc1 -11.1%
CC(=O)OCC(=O)[C@@]1(O)[C@H](C)C[C@@H]2[C@H]3CCC4=CC(=O)C=C[C@]4(C)[C@]3(F)[C@@H](O)C[C@@]21C 5.29% [at 25.6 µM]
CC(=O)[C@@]1(O)Cc2c(O)c3c(c(O)c2[C@H](O[C@H]2C[C@H](N)[C@H](O)[C@H](C)O2)C1)C(=O)c1ccccc1C3=O 0.0095%
O=C1C(C2=NC(C(=O)O)C3C(=O)N(c4ccc(Cl)cc4)C(=O)C23)=C(O)c2ccccc21 (stereo unspecified) -3.63%
Cc1cccc2c(SCC(=O)NCC3CCCO3)nc(-c3ccc(F)cc3)nc12 (stereo unspecified) -24.8%
c1ccc(CCc2nc(-c3ccccc3)no2)cc1 -18.9%
C=CCNC(=S)N1CCN(c2ncc3c(=O)c(C(=O)O)cn(CC)c3n2)CC1 -0.755%
Cc1ccc(-n2ncc(N(C)C)c(Cl)c2=O)cc1 -14.8%
COc1cc(-c2nnc(-c3ccc(N4CCOCC4)cc3)o2)cc(OC)c1OC -3.51%
Cc1cc(=O)oc(C)c1C(=O)NCc1ccccn1 6.42%
Cc1occc1C(=O)NNC(=O)c1ccc(F)cc1 -29%
Cc1c(CCC(C)C)c(-n2ccnc2C)n2c(nc3ccccc32)c1C#N -7.46%
COc1ccc2c(c1)c(CC(=O)O)c(C)n2Cc1ccc(Cl)cc1 -6.32%
CC(C)(C)c1ccc(C2CC2C(=O)N/N=C\c2cc3ccccc3nc2Cl)cc1 (stereo unspecified) 14.5%
COc1cccc(Cn2c(=O)c(CCc3ccccc3)nc3cncnc32)c1 -6.45%
COc1ccc(C2=NOC(C(=O)NCc3ccco3)C2)cc1OC (stereo unspecified) -6.05%
CCOC(=O)c1c(C)nc2sc3c(=O)n(-c4ccc(C(C)=O)cc4)nnc3c2c1-c1ccc(Cl)cc1 0.783%
CC(C)C(NC(=O)C1CCCCC1)C(=O)NCc1ccccn1 (stereo unspecified) 18.3%
C/C(CCN1CCc2nc(-c3ccccc3)c(-c3ccccc3)cc2C1)=N\O[C@@H](C)CN1CCCCc2nc(C)c(C)cc21 -4.1% [at 11.4 µM]
CCOC(=O)c1cnc2ccc(C)cc2c1Sc1ccccc1C(=O)OC -21.2%
COc1ccc(-n2c(=O)c(-c3cccs3)nc3cnc(N4CCNCC4)nc32)cc1 -7.8%
CS(=O)(=O)N1CCC2(CC1)CN(Cc1nccs1)C2 4.64%
CCOC(=O)C1=C(C)C(c2ccccc2OC)NC(=S)N1 (stereo unspecified) -9.65%
CCOC(=O)c1cnc2c(cnn2C)c1NCCCN(C)C -15.8%
COc1cccc(C2C(C(=O)c3cc4ccccc4o3)=C(O)C(=O)N2c2cc(C)on2)c1OC (stereo unspecified) 5.26%
N#Cc1cc(-c2ccc(Cl)cc2)cnc1Sc1ccccc1 0.543%
CCOc1ccccc1NC(=O)C1Cc2ccccc2CN1S(C)(=O)=O (stereo unspecified) -15.2%
CC(C)C(=O)Nc1ccc(C(=O)NNC(=O)C(c2ccccc2)c2ccccc2)cc1 -4.72%
O=C(Oc1ccc(OC(=O)c2ccco2)c(S(=O)(=O)c2ccc(Br)cc2)c1)c1ccco1 5.11%
O=C(c1cnccn1)N1CCC2(CC1)CCN(c1ncccn1)CC2 -11.6%
COC(=O)c1ccccc1NC(=O)c1c(Br)cnn1C -21.6%
COC(=O)c1nn(-c2ccccc2)c(-c2ccccc2)c1C(=O)c1ccccc1 18.4%
CS(=O)c1ccccc1-c1nc(-c2cc(C(F)(F)F)cc(C(F)(F)F)c2)no1 (stereo unspecified) -17%
Cc1nn(-c2ccc(Cl)cc2)c2sc(C(=O)c3c(N)n(C)c(=O)n(C)c3=O)cc12 22%
COC(=O)N1CCC2(CC1)CN(C(=O)Nc1ccccc1)C2 -7.42%
Cc1cc(Cc2c(C)c(C)c(Cc3cc(C)cc(C(C)(C)C)c3O)c(C)c2C)c(O)c(C(C)(C)C)c1 12% [at 11.4 µM]
COc1ccc(-n2nc3cc(C)c(NC(=S)NC(=O)c4ccccc4C)cc3n2)cc1 6.83%
COc1ccc(N(CC(=O)NN=C2CCCC2)S(=O)(=O)c2ccccc2)cc1 -23.6%
CC(Oc1ccccc1)c1ccnn1S(=O)(=O)c1ccccc1 (stereo unspecified) -7.07%
CC(C)NC(=O)N1CC[C@@]2(CCCN(S(C)(=O)=O)C2)C1 -3.82%
O=C(Nc1cccc(F)c1)N1CC[C@@]2(CCCNC2)C1 0.0719%
COC(=O)N1CCC2(CC1)CN(c1ccccc1)C2 -4.45%
Cc1ccc(-c2nc(-c3nccc4ccccc34)oc2-c2ccccc2)cc1 -9.6% [at 11.4 µM]
Cc1nc2cnc(Oc3cccc(Cl)c3)nc2n(C[C@H]2CCCO2)c1=O 4.36%
CO[C@@H]1COC(=O)C/C=C\[C@@H](C)[C@@H]2C=C[C@H](O)[C@@H](COC(=O)CCC[C@H]1C)O2 4.34% [at 11.4 µM]
COc1ccccc1CNC(=O)CCN1C(=O)COc2ccc(C)cc21 -7.37%
COc1ccccc1N1CCN(c2nc3c(C)cccn3c(=O)c2C=O)CC1 12.4%
CSc1nc2c(c(=O)[nH]1)C(c1ccncc1)C(C(=O)OC(C)C)=C(C)N2 (stereo unspecified) -16.1%
O=c1ccn(-c2cccc(C(F)(F)F)c2)nc1-c1ccn(-c2ccccc2F)n1 -11.5%
Cc1cccc(NC(=O)CCS(=O)(=O)c2cccc3nsnc23)c1C -24.2%
O=C(C1CCN(S(=O)(=O)c2cccc3nsnc23)CC1)N1CCCc2ccccc21 -22.1%
CN(Cc1n[nH]c(=S)n1C)S(=O)(=O)c1ccccc1 -5.55%
O=C(c1cnccn1)N1CCC2(CC1)CN(c1ccccn1)C2 -17.3%
COC(=O)c1ccc(C(=O)OC)c(NC(=O)CSCc2ccc(Br)cc2)c1 -10.2%
CCOc1ccc(NC(=O)CSc2nc(C)c3c(c2C#N)CCCC3)cc1 -8%
CN1CCN(/C=N/C2=C(C#N)C(c3ccccc3)C3=C(CC(C)(C)CC3=O)O2)CC1 (stereo unspecified) 5.01%
COC(=O)c1ccc2ccn(CC(=O)NC3CCCCC3)c2c1 -13.2%
COc1ccc(-n2ncc3c(NCC4CCCO4)ncnc32)cc1 (stereo unspecified) -3.61%
O=S(=O)(c1ccc(F)cc1)N1CCCC(CO)C1 (stereo unspecified) 2.41%
COc1ccc(OC)c2[nH]c(=O)c(CCNC(=O)c3ccc(S(=O)(=O)N(C)C)cc3)cc12 4.82%
Cc1ccc(S(=O)(=O)NC(=O)Nc2ncn[nH]2)cc1 4.38% [at 11.4 µM]
CSc1nc(-c2ccccc2)nn1C(=O)c1ccccc1 -1.33%
Cc1cccc(NC(=O)c2cccc(N3C(=O)C4C5CCC(C5)C4C3=O)c2)c1C (stereo unspecified) 4.27%

AC50, active:
CCOc1cc(CNCCO)cc(Br)c1OCc1ccccc1Cl 4.47 µM
Cc1ccc(SCc2ccc(C(=O)NCc3ccncc3)cc2)cc1 0.0447 µM
COc1ccc2nc3c(c([Si](C)(C)C(C)(C)C)c2c1)Cn1c-3cccc1=O 2 µM
CC(C)(C=O)Cc1cc(C(C)(C)C)c(O)c(C(C)(C)C)c1 25.1 µM
COc1ccc(CNc2ncnc3ccc(-c4c(C)noc4C)cc23)c(OC)c1 15.8 µM
COc1cccc(-c2nc(N(C)C)c3ccccc3n2)c1 12.6 µM
CCCN(CC1CC1)c1nc(C)nc(Nc2c(Cl)cc(Cl)cc2Cl)c1Cl 1.58 µM
C[C@@H](CCCCC(=O)Nc1ccc(C(F)(F)F)cc1)NCCc1cnc[nH]1 5.01 µM
CCn1c(=N)c(S(=O)(=O)c2ccc(F)cc2)cc2c(=O)n3ccccc3nc21 0.794 µM
FC(F)(F)c1ccccc1-c1nc(Nc2ccncc2)c2ccccc2n1 25.1 µM
CCn1c2ccccc2c2cnc(N=CN(C)C)c(C#N)c21 1.41 µM
CC1=C/C(=C(/c2ccc(O)c(C)c2)c2ccccc2C(=O)O)C=CC1=O 1.58 µM
Cc1ccc(C)c(N/C(N)=N/c2nc(C)cc(C)n2)c1 0.794 µM
Cc1ccc(S(=O)(=O)NNc2ccccc2)cc1 7.94 µM
CC(C)(C)NC(=S)Nc1ccc(Nc2ccccc2)cc1 14.1 µM
COc1ccccc1-c1nc(NC2CC2)c2ccccc2n1 20 µM

AC50, inactive:
Cc1ccc(Oc2ncc(CN3CCOCC3)s2)cc1
